# Pol iota inh = inhibitors of human DNA polymerase iota; hit rate 1% among 390,000; Potency, µM (top dose mostly 115 µM), for inactives: at the highest dose activity, negative = inhibition, actives largely listed as inhibitors; Pol iota fluorescent replication assay, 10 min; Q9UNA4
#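 Fluorescent replication assay read twice, at 0 min and 10 min after adding 50 nM (final) substrate. Enzyme (10 nM) and compounds were first incubated 15 min at room temperature; enzyme-free buffer wells were negative controls.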
# POLH inh = DNA polymerase eta (human) inhibition; recombinant Pol eta, fluorescent DNA replication assay; Potency, µM (highest dose often 114 µM), for the others: at the top dose activity change, negative = inhibition, hits mostly inhibitors; hit rate 1.2% among 390,000; Q9Y253; further: on the % scale 0 is the no-effect control and ±100 the full control effect
#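 Fluorescent replication assay: 50 nM final substrate added after a 15 min room-temperature compound preincubation with 10 nM enzyme. Signal taken at 0 min and again at 10 min.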
# POLK inh = blocks human DNA polymerase kappa activity; AID 588579; purified Pol kappa, fluorescent DNA synthesis assay, 10 min; Potency, µM (titrated, usually from 107 µM), for inactives: at the top dose activity, negative = inhibition, usual class: inhibitors; Q9UBT6; hit rate 0.53% among 400,000; further: on the % scale 0 is the no-effect control and ±100 the full control effect
#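 Kinetic fluorescence readout at 0 and 10 min followed reaction start with substrate at 50 nM final. Beforehand, enzyme (10 nM Pol kappa) stood 15 min with compound at room temperature; buffer-only wells were negative controls.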
# GLS inh = glutaminase GLS (human) inhibition. Potency, µM (highest dose often 45.5 µM), for the others: at the highest dose activity change, negative = inhibition, most hits filed as inhibitors. GLS enzymatic activity, qHTS titration. hit rate 0.21% among 410,000; further: on the % scale 0 is the no-effect control and ±100 the full control effect
# Target sequence (O94925 whole entry, looked up): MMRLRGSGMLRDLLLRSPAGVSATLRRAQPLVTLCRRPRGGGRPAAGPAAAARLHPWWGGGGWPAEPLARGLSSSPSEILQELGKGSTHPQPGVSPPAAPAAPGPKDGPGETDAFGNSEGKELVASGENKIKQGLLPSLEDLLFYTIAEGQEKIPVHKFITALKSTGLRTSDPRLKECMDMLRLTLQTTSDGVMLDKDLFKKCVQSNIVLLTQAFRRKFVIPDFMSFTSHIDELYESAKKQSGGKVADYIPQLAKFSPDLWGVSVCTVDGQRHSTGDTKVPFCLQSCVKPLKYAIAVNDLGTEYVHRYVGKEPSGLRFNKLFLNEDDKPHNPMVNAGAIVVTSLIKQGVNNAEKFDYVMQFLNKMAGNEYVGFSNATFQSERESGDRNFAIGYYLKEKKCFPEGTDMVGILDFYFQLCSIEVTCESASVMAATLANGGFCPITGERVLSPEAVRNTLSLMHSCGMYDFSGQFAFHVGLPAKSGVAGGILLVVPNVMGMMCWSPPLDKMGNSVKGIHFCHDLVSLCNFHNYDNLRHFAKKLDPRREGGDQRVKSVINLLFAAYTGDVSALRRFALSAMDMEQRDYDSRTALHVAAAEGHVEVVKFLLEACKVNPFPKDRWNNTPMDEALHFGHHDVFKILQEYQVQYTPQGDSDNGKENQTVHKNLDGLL
#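 Two-point fluorescence kinetic (t0, 30 min RT) for hKGA; glutamate detected via glutamate oxidase–HRP–Amplex Red. Substrate: 1 mM L-glutamine solution; buffer 45 mM KH2PO4, pH 8.2.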
# Pol beta inh = DNA polymerase beta (human) inhibition; Pol beta primer extension/strand displacement, fluorescence kinetic; Potency, µM (top dose mostly 114 µM), without a hit: at the highest dose activity change, negative = inhibition, actives largely listed as inhibitors; hit rate 1.3% among 340,000; AID 485314; further: on the % scale 0 is the no-effect control and ±100 the full control effect
#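 Homogeneous kinetic assay of primer extension and strand displacement by 10 nM Pol beta, preincubated 15 min at room temperature with compound before 50 nM substrate (final) was added. Read at 0 and 10 min; four-parameter Hill fit.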
# KAT2A inh = GCN5L2 (KAT2A) acetyltransferase inhibition. Q92830. GCN5L2 HAT assay, ThioGlo1 CoA-SH fluorescence. Potency, µM (titrated, usually from 58.9 µM), without a hit: at the highest dose activity change, negative = inhibition, hits mostly inhibitors. hit rate 0.21% among 390,000; further: on the % scale 0 is the no-effect control and ±100 the full control effect
#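 ThioGlo1-coupled HAT assay: 20nM GCN5L2, 70uM acetyl-CoA, 75uM H3(1-25) peptide, pH 7.5. Fluorescence read at 340/540nm at start and after 20 min at room temperature.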
# * hit, by the source's call; ? = inconclusive; / = no result shown; [ ] = remark or other dose. This is a sample that favours compounds with a hit; in the whole collection about 2.4% have one here. The call rests on the fitted dose curve; in most records, active means well fitted inhibition curve with a large enough effect; inconclusive means small, poorly fitted or top-dose-only effect, or another doubt; inactive means no such curve, though single readings can be large or run the other way. Potency means the concentration at half of the fitted maximal effect.
SMILES,Pol iota inh,POLH inh,POLK inh,GLS inh,Pol beta inh,KAT2A inh
Nn1c(SCC(=O)Nc2cc(C(F)(F)F)ccc2Cl)nncc1=O,79µM*,?,?,1%,5%,-4%
CCOC(=O)c1ccc2c(c1)[C@@H]1C=CC[C@@H]1[C@H](c1cccc(OC)c1OC)N2,?,-7%,-32%,2%,-12%,-18%
COc1ccc(NCc2ccc([N+](=O)[O-])s2)cc1,-11%,-7%,-27%,6%,22µM*,-2%
Cc1cc(C)c2c(n1)NCCC2,-13%,/,7%,/,/,/
Cn1c(SCC(=O)Nc2sc3c(c2C#N)CCC3)nnc1C1COc2ccccc2O1 (stereo not given),?,?,-29%,3%,1.8µM*,-7%
CCOC(=O)Cc1csc(NC(=O)Nc2ccc(Cl)cc2)n1,-17%[58.9 µM],-20%,-2%,-12%,17%,-3%
O=C(Cn1ncc2c3ccccc3n(Cc3cccc(Cl)c3)c2c1=O)NCCCc1ccccc1,?,-24%,?,-4%,28µM*,?
Cc1noc(C)c1C(=O)OCC(=O)Nc1ncc(Cl)c(C)c1Cl,?,20µM*,-18%,80%,/,-16%
Cc1c(/C=C2\NC(=O)NC2=O)c2ccccc2n1C,126%,-20%,-1%,13µM*,11%,-19%
CC(=O)N1CCc2cc(Br)cc(S(=O)(=O)N3CCN(c4cccc(C(F)(F)F)c4)CC3)c21,16%,-6%,8%,-6%,-1%,2%
c1ccc(-c2[nH]ncc2-c2ccnc3ccccc23)nc1,/,/,8%[60.1 µM],/,/,12%
CC(C)C(=O)Nc1cc2c3c(c1)CCC(=O)N3CCC2,35µM*,-9%,?,-1%,-1%,-5%
O=S(=O)(O)c1cccc2c(N=Nc3ccc(O)c4ncccc34)cccc12,?,3.2µM*,-99%,8.9µM*,?,?
CC(C)c1ccc(S(=O)(=O)c2cn(CC(=O)Nc3ccc(F)cc3)c3ccccc3c2=O)cc1,22%,-2%,3%,5%,32%,1%
Cc1ccc(N2C(=O)[C@@H]3[C@H](C2=O)C2c4ccccc4C=CN2[C@@H]3C(=O)c2ccco2)c(C)c1 (stereo not given in full),?,28µM*,-23%,10%,21%,0%
Cc1sc2ccccc2[n+]1CCCCI,?,/,-21%,/,/,/
O=c1[nH]c(-[n+]2ccccc2)c(/C=N/NC([S-])=Nc2ccccc2)s1,95%,-11%,-4%,?,-11%,-6%
COC(=O)c1ccsc1NC(=O)c1cccc(OC)c1,89µM*,-25%,-5%,-9%,-1%,2%
Cc1ccc(-c2noc(-c3ccc(N4CCOCC4)c([N+](=O)[O-])c3)n2)cc1,-26%,-1%,-4%,2%,16%,-12%
O=C(c1ccc2c(=O)n3c(nc2c1)CCCCC3)N1CCN(C(c2ccccc2)c2ccccc2)CC1,89µM*,-14%,-3%,-1%,24%,-3%
O=C(OCc1cc(=O)n2nc(-c3cccs3)sc2n1)c1ccccc1Cl,?,?,?,-10%,35µM*,-6%
Cc1cc(C(F)(F)F)n2[nH]c(=O)c(N=Nc3ccccc3)c2n1,40µM*,12%,?,0%,-20%,-21%
O=C1Nc2ccccc2C1=O,7%,0%,-2%,1%,/,/
O=C(CN1CCN(c2ccccc2F)CC1)c1ccc(O)c(O)c1,45µM*,?,?,9%,7%,-18%
O=C1CCCC(=O)N1c1ccc(F)cc1,12%,-6%,-2%,0%,-1%,1%
COc1cc(Cl)c(C)cc1NC(=O)c1nn(-c2ccc(C)cc2)c(=O)n(C)c1=O,-2%,-12%,-12%[60.1 µM],-1%,-1%,-4%
CCC1(C)NC(=O)N(CC(=O)Nc2sc3c(c2C(N)=O)CCC3)C1=O (stereo not given),?,79µM*,?,7%,20µM*,-11%
O=C(O)C1CC(c2ccc(F)cc2)=NO1 (stereo not given),-3%,-2%,-11%,-14%,7.9µM*,-3%[0.501 µM]
